Hits are enriched below; roughly 6.5% of the tested compounds scored in any of these assays.
HT1080NT lethal = kills 2HG-producing HT-1080-NT fibrosarcoma cells | Potency, µM (top dose mostly 46.1 µM), most hits filed as cytotoxic | 360,000 compounds, 1.6% hits | HT-1080-NT fibrosarcoma viability, CellTiter-Glo ATP luminescence, 48 h | AID 686970;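 further: NT is the 2HG producing partner of a matched IDH1 knockdown line; nearly all actives have a fitted effect of over 55% in size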
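Viability by CellTiter-Glo luminescence after 48 h compound exposure at 37C of HT-1080-NT cells (750/well, RPMI, 5% FBS). % activity scaled between DMSO wells and medium-only wells, then curve-fitted and categorized by curve class.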
HT1080 IDH1KD tx = toxicity to HT-1080 IDH1 knockdown cells (counter line); HT-1080 IDH1 knockdown viability, ATP luminescence, 48 h; AID 686971; 360,000 compounds, 2% hits; Potency, µM (titrated, usually from 46.1 µM), actives largely listed as cytotoxic
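Assay cells: HT-1080 with IDH1 knockdown, 750 per well, RPMI/5% FBS. Exposure: 48 h at 37 °C following 2 h pre-incubation. Read: CellTiter-Glo luminescence; fitted concentration-response, curve class assigned.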
HepG2 tox = kills HepG2 cells in TGF-b inhibitor counter-screen. HepG2 CAGA-GFP viability, ATP luminescence, 18 h. Potency, µM (series often up to 46.1 µM), most hits filed as cytotoxic. 410,000 compounds, 0.76% hits
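CellTiter-Glo luminescence gave cytotoxicity after 18 hours at 37 degrees C. The cells were HepG2 CAGA-GFP in 1% FBS DMEM, stimulated with 500 pg/mL TGF-beta after compound addition. %Activity was normalised to no-cell wells (complete cell-killing) and DMSO (no toxicity), and curves were fitted and classified.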
TGFb inhibitor = inhibitors of TGF-b signaling | Potency, µM (doses to about 46.1 µM), actives largely listed as inhibitors | HepG2 CAGA-GFP TGF-b/SMAD3 reporter, GFP fluorescence, 18 h; TGF-beta stimulated, 500 pg/mL final | 410,000 compounds, 1.2% hits; further: nearly all actives have a fitted effect of over 65% in size
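First, reporter cells (HEPG2 CAGA-GFP) rested 2 h at 37 degrees C. Next, compounds were pinned in and TGF-beta added to 500 pg/mL final. After 18 h, GFP was imaged per cell and summed per well.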
IL1B secr inh = inhibitors of inflammasome signaling (IL-1 beta secretion). 360,000 compounds, 4.7% hits. activity change, % at 57.5 µM. AID 743279. THP-1 LPS/ATP IL-1B secretion, AlphaLISA, 16 h; stronger effect = lower value; in the data active means activity change below about -50%; inconclusive means mostly about -30% to -49%
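THP-1 cells pretreated 1 hr with compounds (up to 57.5 uM final), then stimulated with LPS (250 ng/mL final) plus ATP (1.25 mM final); secreted IL-1B measured by AlphaLISA after 16 hr, decreased signal indicating inhibition.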
Giardia kill = kills Giardia lamblia; 340,000 compounds, 0.15% hits; activity change, % at 7.66 µM, hits read low; Giardia lamblia trophozoite viability; AID 540267; in the data active means activity change below about -80%; inconclusive means between about -30% and that limit;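 further: parasites exposed to compound for two days anaerobically before the ATP read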
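Giardia lamblia trophozoites (100 cells/well) were incubated with compounds for 48 h at 37 deg C under anaerobic conditions. Viability was read as ATP content by one-step luminescence after 15-30 min at room temperature.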
Each line names hits and unclear results; the compound was inactive in the other large screens; ! = not confirmed by another sample. Unless noted, the call rests on the fitted dose curve; in most records, active means well fitted curve in the direction sought with a large enough effect; inconclusive means small, poorly fitted or top-dose-only effect, or another doubt; inactive means no such curve, though single readings can be large; an effect the other way counts as inactive or inconclusive.

COc1ccccc1NCC(O)Cn1c2ccccc2c2ccccc21 (stereo unspecified)	HT1080 IDH1KD tx inconclusive, TGFb inhibitor 13µM
CCS(=O)(=O)c1nc(S(=O)(=O)c2ccc(Cl)cc2)c(N2CCN(CCO)CC2)s1	TGFb inhibitor inconclusive
CN1CCN(Cc2nc3ccccc3c(=O)n2Cc2nc(-c3ccc4ccccc4c3)cs2)CC1	HT1080NT lethal 5.8µM, HT1080 IDH1KD tx 3.7µM, HepG2 tox 16µM!, TGFb inhibitor inconclusive, IL1B secr inh -95
O=S(=O)(CCN1CCSCC1)c1ccc(Cl)cc1	IL1B secr inh -73
CCC(CC)NC(=O)COC(=O)CCC(=O)c1cccs1	none
CCOc1cc(C)ccc1OCc1nnc(SCC(=O)c2cccc([N+](=O)[O-])c2)n1C	HT1080NT lethal inconclusive, HT1080 IDH1KD tx inconclusive, TGFb inhibitor inconclusive, IL1B secr inh -51
COc1cccc(Cn2c(C(C)n3c(-c4cnccn4)nc4ccccc43)nc3ccccc32)c1 (stereo unspecified)	HT1080NT lethal inconclusive, HT1080 IDH1KD tx 15µM, IL1B secr inh inconclusive (no result: HepG2 tox, TGFb inhibitor, Giardia kill)
COC(=O)c1oc2ccc(Cl)cc2c1NC(C)=O	none
Cc1cccc(Nc2nc(N)nc(-c3oc4ccccc4c3C)n2)c1	HT1080NT lethal inconclusive, HT1080 IDH1KD tx inconclusive, IL1B secr inh -75
CC1=CC(C)(C)Nc2ccc(OC(=O)C(Cc3ccccc3)N3C(=O)c4ccccc4C3=O)cc21 (stereo unspecified)	IL1B secr inh inconclusive
O=C(c1cccc2ccccc12)N1CCN=C1SCc1ccc([N+](=O)[O-])cc1	IL1B secr inh -65
Cc1cc(C(=O)CCl)c(C)n1CCc1ccc(Cl)cc1	HT1080NT lethal 15µM, HT1080 IDH1KD tx 8.2µM, HepG2 tox 18µM, TGFb inhibitor inconclusive, IL1B secr inh -96
CN1CCN(Cc2nc3ccccc3c(=O)n2Cc2nc(-c3ccccc3F)cs2)CC1	IL1B secr inh inconclusive
O=c1c2c(nc3c(-c4ccc(Cl)cc4)c[nH]n13)CCCC2	HT1080NT lethal inconclusive, HT1080 IDH1KD tx 7.08µM, TGFb inhibitor inconclusive
Cc1ccc(NC(=O)CSc2nc(=O)n(CCCN(C)C)c3c2CCC3)cc1F	none (no result: HT1080NT lethal, HT1080 IDH1KD tx, IL1B secr inh, Giardia kill)
Cc1ccc(SCc2[nH]nc3c2C(c2ccco2)C(C#N)=C(N)O3)cc1 (stereo unspecified)	HT1080NT lethal inconclusive, HepG2 tox 13µM, TGFb inhibitor inconclusive
Cc1nc2c(Br)cc(Br)cc2c(=O)n1-c1ccccc1NC1OCC(O)C(O)C1O (stereo unspecified)	HepG2 tox 1.6µM
COc1ccc(S(=O)(=O)NCc2ccccn2)cc1NC(=O)c1ccccc1	HT1080NT lethal 8.2µM, HT1080 IDH1KD tx 13µM
Oc1ccc(C=NNc2ccccn2)c(O)c1	HT1080 IDH1KD tx inconclusive
Cc1nc(-c2ccc(C(=O)Nc3cccc(F)c3)cc2)cs1	HT1080NT lethal inconclusive, HT1080 IDH1KD tx inconclusive, Giardia kill inconclusive
CCN(CC)C(=S)NC(=O)c1cccnc1	none
O=C(O)/C=C/C(=O)Nc1ccccc1C(=O)OCC(=O)c1ccc2c(c1)OCCO2	IL1B secr inh -75, Giardia kill inconclusive
Cc1ccc(OCc2nnc(SCC(=O)c3ccccc3)n2-c2ccccc2)cc1	HT1080NT lethal inconclusive, HT1080 IDH1KD tx inconclusive, TGFb inhibitor inconclusive, IL1B secr inh -56
Cc1cccc2sc(NNC(=O)c3cc(-c4cccs4)nc4ccccc34)nc12	HT1080NT lethal inconclusive, HT1080 IDH1KD tx 21µM, TGFb inhibitor inconclusive
Cc1nn(-c2ccccc2)c(Cl)c1C(=O)NCC(=O)O	none
COc1ccc(OC)c(C2CC(=O)OC3=C2C(=O)CC(C)(C)C3)c1 (stereo unspecified)	HT1080 IDH1KD tx inconclusive

Source: PubChem (National Center for Advancing Translational Sciences (NCATS))
